This is a sample that favours compounds with a hit; in the whole collection about 1.4% have one here.
A3A deaminase – inhibitors of human APOBEC3A DNA deaminase; P31941; recombinant A3A, FAM/TAMRA ssDNA deamination fluorescence; inhibition, % at 20 µM; 330,000 tested, 0.41% active;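 active = at least 40% inhibition at 20 µM here, with at most 30% in a related deaminase screen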
LANA-H2A inh – blocks KSHV LANA binding to histone H2A/H2B | inhibition, % (no concentration beside the values) | cell-free LANA-H2A/H2B peptide, fluorescence polarization | 320,000 tested, 0.6% active; in the data active = inhibition mostly above about 10%, no sharp cut-off; inactive = mostly below about 6.7%
Target sequence (Q9QR71 whole entry, looked up): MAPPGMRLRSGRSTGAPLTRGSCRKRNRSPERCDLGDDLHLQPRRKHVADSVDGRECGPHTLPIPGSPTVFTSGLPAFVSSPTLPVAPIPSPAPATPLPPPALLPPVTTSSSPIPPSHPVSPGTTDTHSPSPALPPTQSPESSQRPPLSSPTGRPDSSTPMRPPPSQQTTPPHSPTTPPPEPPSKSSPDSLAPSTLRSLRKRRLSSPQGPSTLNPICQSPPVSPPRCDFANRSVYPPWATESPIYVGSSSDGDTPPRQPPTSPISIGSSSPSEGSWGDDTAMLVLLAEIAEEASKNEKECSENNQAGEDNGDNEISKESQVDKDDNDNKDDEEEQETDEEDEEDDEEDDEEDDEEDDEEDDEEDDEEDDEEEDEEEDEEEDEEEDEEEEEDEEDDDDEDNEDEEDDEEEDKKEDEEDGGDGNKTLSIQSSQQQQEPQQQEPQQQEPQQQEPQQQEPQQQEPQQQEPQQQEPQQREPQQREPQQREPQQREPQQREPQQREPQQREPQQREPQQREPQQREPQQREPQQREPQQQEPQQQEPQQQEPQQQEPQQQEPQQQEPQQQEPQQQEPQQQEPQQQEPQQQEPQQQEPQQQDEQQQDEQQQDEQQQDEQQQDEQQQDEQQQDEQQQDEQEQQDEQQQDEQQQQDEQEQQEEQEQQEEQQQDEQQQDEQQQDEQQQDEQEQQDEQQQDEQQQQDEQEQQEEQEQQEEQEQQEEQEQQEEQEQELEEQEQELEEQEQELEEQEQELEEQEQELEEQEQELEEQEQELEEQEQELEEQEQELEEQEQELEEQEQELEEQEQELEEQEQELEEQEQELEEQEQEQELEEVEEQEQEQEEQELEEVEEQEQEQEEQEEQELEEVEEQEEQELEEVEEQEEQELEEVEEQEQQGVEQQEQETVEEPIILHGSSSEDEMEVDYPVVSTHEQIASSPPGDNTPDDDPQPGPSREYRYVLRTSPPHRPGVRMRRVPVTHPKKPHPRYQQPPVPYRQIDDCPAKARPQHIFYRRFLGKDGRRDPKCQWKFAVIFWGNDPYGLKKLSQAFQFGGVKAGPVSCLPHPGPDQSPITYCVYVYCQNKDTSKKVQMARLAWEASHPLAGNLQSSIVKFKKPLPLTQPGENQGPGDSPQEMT
APOBEC3G inh – inhibitors of human APOBEC3G DNA deaminase. Q9HC16. recombinant A3G, ssDNA deamination FAM/TAMRA fluorescence. inhibition, % at 20 µM. 330,000 tested, 0.28% active. AID 493012;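 active = inhibition of at least 40% at 20 µM, with no more than 30% in the related APOBEC3A deaminase screen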
HDAC3 inh – blocks human histone deacetylase 3 | inhibition, % at 8.3 µM | recombinant HDAC3, fluorogenic peptide/trypsin coupled, fluorescence | 320,000 tested, 0.15% active | O15379; in the data active = inhibition above about 26%, passing the limit was not always enough; inconclusive = no clear call, values can overlap the other calls
Numbers stand for hits; . = inactive; ? = inconclusive; / = not tested or not shown; + = active, no number; ! = not active in a repeat.

SMILES | A3A deaminase | LANA-H2A inh | APOBEC3G inh | HDAC3 inh
Cc1cc(C(=O)N2CCCC(C(=O)c3cccc(C(F)(F)F)c3)C2)nc(C)n1 (stereo not given) | . | 14 | . | .
CN(CC(=O)Nc1cccc(F)c1)C(=O)c1cn(-c2ccccc2)nc1-c1ccc(Cl)cc1 | . | 156 | . | .
CCOC(=O)C1CCCN(S(=O)(=O)NC[C@H]2O[C@@H](n3cnc4c(N)ncnc43)[C@H](O)[C@@H]2O)C1 (stereo not given in full) | . | + | . | .
CC(C)C(c1nnnn1C1CCCCC1)N1CCOCC1 (stereo not given) | . | 18.9 | . | .
CSc1ccccc1NC(=O)Cn1ccsc1=N | . | 11 | . | .
O=C1Nc2ccccc2SC1c1ccccc1 (stereo not given) | / | . | / | .
Cc1ccc(C)c(NC(=O)CN(C)C(=O)c2cc3c(s2)CCCCC3)c1 | . | . | . | .
Cn1c(=O)cc2c3c(c(N4CCCCC4)ccc31)C(=O)c1ccccc1-2 | . | 21.8 | . | .
CCOc1ccc(N(CC(=O)Nc2cccc(N(C)S(C)(=O)=O)c2)S(=O)(=O)c2ccccc2)cc1 | . | 24.8 | . | .
Cc1[nH]n(-c2ccccc2)c(=O)c1N=Nc1ccc2c(c1)OCO2 | . | . | . | .
O=C(NCCCN1CCOCC1)c1ccc(NS(=O)(=O)c2ccccc2)cc1 | . | . | . | .
COc1ccc(-c2nc3c(=O)n(C)c(=O)[nH]c3n2CCc2ccccc2)cc1 | . | 20! | . | .
COc1ccc(S(=O)(=O)N2CCC(Nc3ccccc3Cl)CC2)cc1 | . | 38 | . | .
COc1ccc(/C=N\NC(=O)c2cc(O)c(O)c(O)c2)cc1COc1ccc(C(=O)OCC(C)C)cc1 | . | . | . | .
O=C([C@@H]1CCCN1C(=O)c1cccs1)N1CCN(S(=O)(=O)c2cccc(F)c2)CC1 | . | 10.6 | . | .
Cc1cc(C)nc(NS(=O)(=O)c2ccc(N)cc2)n1 | . | . | . | .
CCOC(=S)SCC(=O)N1CCc2ccccc2C1C1C(=O)CCCC1=O (stereo not given) | . | . | . | /
CC[C@H](C)Cc1cn([C@@H](CCCN=C(NC(=O)OC(C)(C)C)NC(=O)OC(C)(C)C)C(=O)NCCCCCCCCCCC(=O)N2CCN(C(=O)OC(C)(C)C)CC2)nn1 | . | . | . | 28
Cc1noc(C)c1NC(=O)N(C)C[C@H]1Oc2ccc(NC(=O)C3CC3)cc2C(=O)N([C@H](C)CO)C[C@@H]1C | . | . | . | .
COCCNC(=S)N(CCO)Cc1cc2cc3c(cc2[nH]c1=O)OCCO3 | . | . | . | 32
CCOc1ccc(OC(=O)c2cccnc2)cc1 | . | . | . | .
COc1cccc(NC(=O)COC(=O)C2=NN(c3ccccc3)C(=O)CC2)c1 | . | . | . | .
CC(C)c1nc2scc(-c3ccc(Cl)cc3)c2c(=O)n1N | . | . | . | .
CCOC(=O)C1CCN(C(=S)NC2CC3C=CC2C3)CC1 (stereo not given) | . | 20.5 | . | .
COc1ccc(C(=O)NC2=Nc3ccccc3N=C(C)C2c2ccccc2)cc1 (stereo not given) | . | . | . | 76.6
SMILES | A3A deaminase | LANA-H2A inh | APOBEC3G inh | HDAC3 inh
O=C(CCSCc1ccc(Cl)cc1)NCc1cccnc1 | . | + | . | .
CC(C)=CCc1c(O)ccc2c1OC(c1ccc(O)c(O)c1)CC2=O (stereo not given) | . | . | . | .
CC1=NN(c2ccccc2)C(=O)/C1=C\c1ccc(Oc2ccc([N+](=O)[O-])cc2[N+](=O)[O-])cc1 | . | 22 | . | .
COc1ccc2[nH]c3c(c2c1)CCN1C(=O)C(CC(=O)NC(C)(C)C)C[C@H](C(=O)N2CCCCC2)[C@@]31CCc1ccccc1 (stereo not given in full) | . | / | . | /
CC[C@]12c3[nH]c4ccccc4c3CCN1C(=O)C(CC(=O)NC(C)(C)C)C[C@@H]2C(=O)N1CCN(C(=O)C2CC2)CC1 (stereo not given in full) | . | 182.6 | . | .
COCc1cc(=O)n2[nH]c(-c3ccsc3-n3c(C)ccc3C)cc2n1 | . | . | . | .
Nc1ccc(N)c(C(=O)O)c1 | . | -0.2 | . | .
COCCCNC(=O)CNC(=S)N(Cc1ccc(F)cc1)C1CCCCC1 | . | 30 | . | .
Cc1ccc(S(=O)(=O)N2C[C@@H]3[C@H]4CC[C@H](C4)[C@@H]3[C@@H](C)[C@H]2c2ccco2)cc1 | . | / | . | /
CCN1C(N(C)CCc2c[nH]c3ccccc23)=N[C@@H](c2cccc(C(F)(F)F)c2)C(C(=O)OC)=C1C | . | . | . | .
CC(C)C12CN3CC(C(C)C)(CN(C1)C3c1ccccc1)C2O (stereo not given) | . | 8.5 | . | .
CCOc1cc2c(cc1OCC)C(C(=O)O)C(c1cc(Br)c(O)c(OC)c1)N(C)C2=O (stereo not given) | . | 14.6 | . | .
O=C(NC1CCC(O)CC1)c1ccc(NS(=O)(=O)c2cccc([N+](=O)[O-])c2)cc1 (stereo not given) | . | 24 | . | .
C[C@H](CO)N1C[C@H](C)[C@@H](CN(C)C(=O)Nc2ccc(C(F)(F)F)cc2)Oc2ccc(NC(=O)Nc3ccc(C(F)(F)F)cc3)cc2C1=O | . | . | . | 35
COc1ccc(N2CCN(CNC(=O)c3ccccc3)CC2)cc1 | . | . | . | .
CCN(CC)S(=O)(=O)c1ccc(C(=O)N2CCN=C2SCc2cccnc2)cc1 | . | 25.6 | . | .
CC1Cc2ccccc2N1C(=O)CSc1ncccn1 (stereo not given) | . | 30 | . | .
CCN(CC(=O)Nc1ccc(NC(C)=O)cc1)C(=O)C1CCCC1 | . | 102.9 | . | .
Cc1ccc(C(=O)N2CCN(Cc3ccccc3)CC2)cc1S(=O)(=O)N1CCOCC1 | . | / | . | /
CC(=O)Oc1ccc2c(c1)Oc1cc(OC(C)=O)ccc1C21OC(=O)c2ccccc21 | . | 142 | . | .
CC(=O)N(C)c1ccc(OCC(O)Cn2c(C)nc3ccccc32)cc1 (stereo not given) | . | . | . | .
Cc1ccc(S(=O)(=O)NCc2ccc(C(=O)NC3CCC(O)CC3)cc2)cc1C (stereo not given) | . | . | . | .
COc1ccc(N=Nc2nc3ccc(Br)cc3n2C)cc1 | / | 88 | / | .
COc1cc(NC(=S)NC(=O)c2cccs2)ccc1NC(=O)C(C)C | . | 36.5 | . | .
Cc1cccc(NC(=O)CNC(=O)CSc2ncccn2)c1C | . | . | . | .
SMILES | A3A deaminase | LANA-H2A inh | APOBEC3G inh | HDAC3 inh
COc1ccccc1C(C)Nc1ccc(S(=O)(=O)N2CCN(C)CC2)cc1[N+](=O)[O-] (stereo not given) | . | . | . | .
Cc1cccc(OCC(=O)NCCNC(=O)c2ccco2)c1 | . | . | . | .
Cc1cccc(C)c1NC(=O)CN1CCN(C(=O)c2ccc(OCc3cn4ccccc4n3)cc2)CC1 | . | . | . | .
CN1CCCN(C(=O)c2ccc(Cl)s2)CC1 | . | . | . | .
O=C(C[C@H]1C[C@H](C(=O)N2CCCCC2)[C@@]2(CCc3ccccc3)c3[nH]c4cc(-c5ccco5)ccc4c3CCN2C1=O)NCCC1=CCCCC1 | . | / | . | /
Cc1cc(CSC(=N)N)c(CSC(=N)N)cc1C | . | 19 | . | .
CCOC(=O)C1CCN(C(=O)Cn2cnc3sc(C)c(S(=O)(=O)N4CCCCC4)c3c2=O)CC1 | . | 15.9 | . | .
O=C(O)c1ccccc1NS(=O)(=O)c1cccc(C(F)(F)F)c1 | . | . | . | .
O=C(NC1CCN(Cc2ccccc2)CC1)c1cn(-c2ccccc2)nc1-c1cccnc1 | . | . | . | .
O=C1c2ccccc2[C@@H]2C[C@H]3O[C@H]3CCN12 | . | / | . | /
Cc1ccc(Cl)cc1N1CCN(C(=S)NCCc2ccccc2)CC1 | . | . | . | .
COc1ccc(OC)c(C2CC(=O)N3CN(c4ccc(C)c(Cl)c4)CSC3=C2C#N)c1 (stereo not given) | . | . | . | .
